# Among all 5,500 compounds or so, about 2,000 (36%) were called active. Not shown: some 18% with an inconclusive outcome. The list shows a part of the results. Unmarked numbers belong to inactive results. No stated cut-off is given here; in the data, active means normalized growth mostly below about 0.91 (no sharp cut-off); inconclusive means no clear call, values can overlap the other calls; inactive means mostly above about 0.92.
# Assay: chemical genetic growth profiling, strain panel (AID 1159580);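 further: tested at 20 µM; growth read once vehicle control cultures reached saturation at 30 °C; 1 = growth at the plate median or of vehicle wells; lower values mean less growth of the strain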
# Conditions: S. cerevisiae deletion strains, growth OD
compound,measurement,setting,value
COc1cc(OC)c(C(C)=O)c(O)c1C,normalized growth,"locus YAL021C, strain ccr4, hits give low values",0.991
same,normalized growth,"locus YAL026C, strain drs2, hits give low values",0.908
same,normalized growth,"locus YAL030W, strain snc1, hits give low values",0.953
same,normalized growth,"locus YBL061C, strain skt5, hits give low values",0.923
same,normalized growth,"locus YBR009C, strain hhf1, hits give low values",0.88 (active)
same,normalized growth,"locus YBR023C, strain chs3, hits give low values",0.905 (active)
same,normalized growth,"locus YBR171W, strain sec66, hits give low values",0.945
same,normalized growth,"locus YBR231C, strain swc5, hits give low values",0.934
same,normalized growth,"locus YBR279W, strain paf1, hits give low values",0.951
same,normalized growth,"locus YCL011C, strain gbp2, hits give low values",0.905 (active)
same,normalized growth,"locus YCL016C, strain dcc1, hits give low values",0.956
same,normalized growth,"locus YCL061C, strain MRC1, hits give low values",0.937
same,normalized growth,"locus YCL069W, strain vba3, hits give low values",0.942
same,normalized growth,"locus YCR088W, strain abp1, hits give low values",0.937
same,normalized growth,"locus YDL005C, strain med2, hits give low values",0.978
same,normalized growth,"locus YDL040C, strain nat1, hits give low values",0.949
same,normalized growth,"locus YDR001C, strain nth1, hits give low values",0.939
same,normalized growth,"locus YDR069C, strain doa4, hits give low values",0.948
same,normalized growth,"locus YDR137W, strain rgp1, hits give low values",0.859
same,normalized growth,"locus YDR159W, strain sac3, hits give low values",0.847 (active)
same,normalized growth,"locus YDR195W, strain ref2",1.13
same,normalized growth,"locus YDR297W, strain sur2, hits give low values",0.941
same,normalized growth,"locus YDR334W, strain swr1, hits give low values",0.946
same,normalized growth,"locus YDR335W, strain msn5, hits give low values",0.95
same,normalized growth,"locus YDR392W, strain spt3, hits give low values",0.758
same,normalized growth,"locus YEL003W, strain gim4, hits give low values",0.923
same,normalized growth,"locus YEL037C, strain rad23, hits give low values",0.938
same,normalized growth,"locus YEL061C, strain CIN8 (second series), hits give low values",0.931
same,normalized growth,"locus YER015W, strain faa2, hits give low values",0.955
same,normalized growth,"locus YER016W, strain bim1, hits give low values",0.954
same,normalized growth,"locus YER111C, strain swi4, hits give low values",0.95
same,normalized growth,"locus YER155C, strain BEM2 (second series), hits give low values",0.735 (active)
same,normalized growth,"locus YFR010W, strain ubp6, hits give low values",0.932
same,normalized growth,"locus YGL167C, strain pmr1, hits give low values",0.945
same,normalized growth,"locus YGL173C, strain kem1, hits give low values",0.921
same,normalized growth,"locus YGL227W, strain vid30, hits give low values",0.913 (active)
same,normalized growth,"locus YGL240W, strain doc1, hits give low values",0.812 (active)
same,normalized growth,"locus YGL253W, strain hxk2, hits give low values",0.935
same,normalized growth,"locus YHR013C, strain ard1, hits give low values",0.875
same,normalized growth,"locus YHR027C, strain rpn1, hits give low values",0.969
same,normalized growth,"locus YHR030C, strain SLT2, hits give low values",0.931
same,normalized growth,"locus YHR079C, strain IRE1, hits give low values",0.935
same,normalized growth,"locus YHR142W, strain chs7, hits give low values",0.877
same,normalized growth,"locus YJL092W, strain hpr5, hits give low values",0.946
same,normalized growth,"locus YJL095W, strain BCK1 (second series), hits give low values",0.944
same,normalized growth,"locus YJL095W, strain BCK1, hits give low values",0.927
same,normalized growth,"locus YJL115W, strain asf1, hits give low values",0.944
same,normalized growth,"locus YJL129C, strain trk1, hits give low values",0.903
same,normalized growth,"locus YJL154C, strain vps35, hits give low values",0.939
same,normalized growth,"locus YJL164C, strain tpk1, hits give low values",0.93
same,normalized growth,"locus YJL166W, strain qcr8, hits give low values",0.912
same,normalized growth,"locus YJL187C, strain SWE1, hits give low values",0.945
same,normalized growth,"locus YJR066W, strain TOR1, hits give low values",0.855
same,normalized growth,"locus YKL160W, strain elf1, hits give low values",0.956
same,normalized growth,"locus YKR026C, strain gcn3, hits give low values",0.93
same,normalized growth,"locus YKR091W, strain srl3, hits give low values",0.946
same,normalized growth,"locus YLL001W, strain dnm1, hits give low values",0.939
same,normalized growth,"locus YLL026W, hits give low values",0.953
same,normalized growth,"locus YLL041C, strain sdh2, hits give low values",0.961
same,normalized growth,"locus YLR027C, strain aat2, hits give low values",0.962
same,normalized growth,"locus YLR113W, strain HOG1, hits give low values",0.901
same,normalized growth,"locus YLR221C, strain rsa3, hits give low values",0.884 (active)
same,normalized growth,"locus YLR258W, strain gsy2, hits give low values",0.933
same,normalized growth,"locus YLR262C, strain YPT6 (second series), hits give low values",0.856 (active)
same,normalized growth,"locus YLR320W, strain mms22, hits give low values",0.87 (active)
same,normalized growth,"locus YLR342W, strain FKS1, hits give low values",0.954
same,normalized growth,"locus YLR357W, strain rsc2, hits give low values",0.942
same,normalized growth,"locus YLR370C, strain arc18, hits give low values",0.938
same,normalized growth,"locus YLR384C, strain iki3, hits give low values",0.974
same,normalized growth,"locus YML120C, strain ndi1, hits give low values",0.889 (active)
same,normalized growth,"locus YMR058W, strain fet3, hits give low values",0.908
same,normalized growth,"locus YMR125W, strain sto1, hits give low values",0.984
same,normalized growth,"locus YMR129W, hits give low values",0.944
same,normalized growth,"locus YMR205C, strain PFK2, hits give low values",0.903
same,normalized growth,"locus YMR231W, strain pep5, hits give low values",0.982
same,normalized growth,"locus YNL071W, strain lat1, hits give low values",0.919
same,normalized growth,"locus YNL183C, strain NPR1, hits give low values",0.887
same,normalized growth,"locus YNL209W, strain ssb2, hits give low values",0.96
same,normalized growth,"locus YNL248C, strain rpa49, hits give low values",0.917
same,normalized growth,"locus YNL322C, strain KRE1 (second series), hits give low values",0.927
same,normalized growth,"locus YNR049C, strain mso1, hits give low values",0.937
same,normalized growth,"locus YOR001W, strain rrp6, hits give low values",0.95
same,normalized growth,"locus YOR070C, strain gyp1, hits give low values",0.937
same,normalized growth,"locus YOR080W, strain dia2, hits give low values",0.943
same,normalized growth,"locus YOR083W, strain WHI5, hits give low values",0.942
same,normalized growth,"locus YOR106W, strain vam3, hits give low values",0.91
same,normalized growth,"locus YOR231W, strain MKK1, hits give low values",0.96
same,normalized growth,"locus YOR265W, strain rbl2, hits give low values",0.962
same,normalized growth,"locus YOR270C, strain vph1, hits give low values",0.744 (active)
same,normalized growth,"locus YOR290C, strain snf2, hits give low values",0.83 (active)
same,normalized growth,"locus YPL051W, strain arl3, hits give low values",0.972
same,normalized growth,"locus YPL078C, strain atp4, hits give low values",0.908
same,normalized growth,"locus YPL106C, strain sse1, hits give low values",0.9
same,normalized growth,"locus YPL240C, strain hsp82, hits give low values",0.94
same,normalized growth,"locus YPL256C, strain CLN2, hits give low values",0.91

# Source: PubChem BioAssay AID1159580 (chemical genetic matrix, 2015)
